PubChem BioAssay AID540276 (National Center for Advancing Translational Sciences (NCATS), 2011)
Values joined by “and” are separate entries in the source; they are usually repeats but may differ in a detail not shown here. Equal values may be shown once. About 5,400 (1.8%) of roughly 300,000 compounds were called active. Roughly 28% stayed inconclusive and do not appear here. Calls follow the shape of the full dose curve; tested in HEK293 cells. The entries come from a sample that favours actives as a whole. The source holds several records for some structures; these can differ, active in one and inactive in another.

Test: qHTS for inhibitors of binding or entry into cells for Marburg Virus
Conditions: Marburg virus pseudotyped entry inhibition, cell reporter; series mostly up to 37.8 µM; activity change, negative = inhibition: at the top concentration
% is scaled to controls: 0 for no effect and ±100 for the full control effect; potency is read from the fitted curve at half-maximal effect.

Row | Structure (SMILES) | activity change, negative = inhibition | Potency
1 | COc1ccc(CCNC2=C(Cl)C(=O)N(Cc3ccccc3)C2=O)cc1OC | – | 11.2 µM (active)
2 | CC[C@@H]1Cc2cc(O)ccc2C2=C1c1ccc(O)cc1C[C@H]2CC | – | 35.5 µM (active)
3 | COc1ccc(NC(=O)c2nc(-n3nc(C)cc3C)ccc2Cl)cc1Cl | 9.49% (inactive) | –
4 | CCCCc1nc2cc(C(=O)N3CCCCC3CCO)ccc2o1 (centres undefined) | 2.41% (inactive) | –
5 | O=C(Cc1ccc(Br)cc1)N1CCN(c2ccccn2)CC1 | 6.67% (inactive) | –
6 | CC(=O)Nc1ccc(NC(=O)CS(=O)(=O)c2cn(CC(=O)N3CCCCC3)c3ccccc23)cc1 | 8.57% (inactive) | –
7 | CC(=O)Nc1ccc(S(=O)(=O)Nc2cc(C)cn(Cc3ccc(C)cc3)c2=O)cc1 | -2.78% [at 46.1 µM] (inactive) | –
8 | O=C(Nc1cc(S(=O)(=O)N2CCOCC2)ccc1N1CCOCC1)c1c(F)cccc1Cl | 3.28% (inactive) | –
9 | CCOC(=O)c1ccc(NC(=O)CNC(=O)c2ccco2)cc1 | 3.64% (inactive) | –
10 | N#CC1=C(SCc2ccccc2)NC(=O)C(C#N)C12CCCC2 (centres undefined) | -21.9% (inactive) | –
11 | Cc1cccc(C(=O)OC(C)C(=O)NC2CCCc3ccccc32)c1O (centres undefined) | 1.02% [at 46.1 µM] (inactive) | –
12 | Nn1c(SCC(=O)Nc2ccc3c(c2)CCC3)nnc1C1CC1 | -14.3% (inactive) | –
13 | COc1ccc(COC(=O)c2ccc(Cl)c(S(=O)(=O)N3CCOCC3)c2)cc1F | -21.5% (inactive) | –
14 | Cc1ccc(CNC(=O)c2c(-c3ccccc3)noc2C)cc1 | 5.17% [at 46.1 µM] (inactive) | –
15 | O=C(O)c1ccc(Cn2cnc3c(=S)nc[nH]c32)cc1 | 1.1% [at 46.1 µM] (inactive) | –
16 | Cc1c(CN2CCC(CO)(CCOc3ccccc3)CC2)[nH]c2ccc(Cl)cc12 | – | 2.82 µM (active)
17 | COc1ccc(NC(=O)CN2C(=O)C(c3ccccc3)=NC23CCCCCC3)cc1OC | – | inactive
18 | CC1CCN(C(=O)C2CCN(S(=O)(=O)N3CCC4(CC3)OCCO4)CC2)CC1 | 5.15% [at 46.1 µM] (inactive) | –
19 | Cc1cc(NC(=O)CSc2nnnn2-c2ccc(F)cc2)no1 | 2.91% [at 46.1 µM] (inactive) | –
20 | COc1ccc(CCNC(=O)CCc2ccccc2O)cc1OC | -7.5% [at 46.1 µM] (inactive) | –
21 | CCCc1nnc(NC(=O)CCC(=O)N2CCN(S(=O)(=O)c3ccc(OC)cc3)CC2)s1 | 1% [at 46.1 µM] (inactive) | –
22 | CCOC(=O)c1sc2nc(CSc3ccccc3)[nH]c(=O)c2c1C | – | 8.91 µM (active)

Row | Structure (SMILES) | activity change, negative = inhibition | Potency
23 | O=C(Cc1c[nH]c2ccccc12)OCCOC(=O)Cc1c[nH]c2ccccc12 | – | 18.3 µM (active)
24 | O=C(CSc1nc2ccccc2c(=O)n1CCCO)N1CCc2ccccc21 | -0.197% (inactive) | –
25 | OC(COCCC12CC3CC(CC(C3)C1)C2)CN1CCCCC1 (centres undefined) | – | 2.91 µM (active)
26 | COc1ccc(CCC(=O)Nc2ccc(Cl)c(S(=O)(=O)N3CCOCC3)c2)cc1OC | – | 6.31 µM (active)
27 | COC(=O)CC=C[C@@H](C)[C@H](NC(=O)OCC(Cl)(Cl)Cl)c1ccc2ccccc2c1 | -17.9% [at 14.2 µM] (inactive) | –
28 | CCCCN(C(=O)c1ccc(C)o1)c1c(N)n(CCCC)c(=O)[nH]c1=O | 5.78% (inactive) | –
29 | O=C(CCl)NNc1nc(-c2ccccc2)c2cc(Cl)ccc2n1 | – | 6.31 µM (active)
30 | COc1ccccc1C(=O)N(C1=NC(C)CS1)c1ccc(Cl)cc1 (centres undefined) | -6.31% [at 46.1 µM] (inactive) | –
31 | O=C1C2C3C=CC(C3)C2C(=O)N1c1ncc([N+](=O)[O-])s1 (centres undefined) | 2.32% [at 46.1 µM] (inactive) | –
32 | COc1cccc(NC(=O)CN(C)C(=O)Cc2ccc(Cl)cc2Cl)c1 | -19.1% (inactive) | –
33 | O=C1NCC(c2ccccc2)(c2ccccc2)C(=O)N1 | -1.26% (inactive) | –
34 | O=C(C1CC(=O)N(c2ccc(Br)cc2)C1)N1CCCC1 (centres undefined) | 1.98% (inactive) | –
35 | Cc1cc(O)c(Sc2ccccc2)c(=O)o1 | -11.6% [at 46.1 µM] (inactive) | –
36 | CCOc1ccccc1NC(=O)CCc1ccc(C)o1 | -18.1% (inactive) | –
37 | O=C(Nc1cccc(S(=O)(=O)N2CCOCC2)c1)C12CC3CC(CC(C3)C1)C2 | 2.1% (inactive) | –
38 | CC1CN(Cc2ccco2)C(=S)N(c2ccccc2)C1=O (centres undefined) | 18.1% (inactive) | –
39 | Cc1ccc(N2CC(C(=O)N3CCC4(CC3)CC(=O)c3ccccc3O4)CC2=O)cc1C (centres undefined) | -13.8% (inactive) | –
40 | Cn1nnnc1SCC(=O)Nc1sccc1C(N)=O | -3.85% (inactive) | –
41 | c1ccc(CCc2ccccn2)cc1 | -5.92% (inactive) | –
42 | COc1cccc(C(=O)NNC(=O)c2cccc(F)c2)c1 | 6.02% (inactive) | –
43 | COC(=O)CC=C[C@@H](C)[C@@H](C=NOC[C@H]1O[C@H](c2ccccc2)C=C[C@H]1Oc1ccc(OC)cc1)N[S+](=O)([O-])c1ccc(C)cc1 | 1.02% [at 14.2 µM] (inactive) | –
44 | O=C(OCCOc1ccccc1F)c1cc(S(=O)(=O)N2CCOCC2)ccc1F | -2.85% [at 46.1 µM] (inactive) | –

Row | Structure (SMILES) | activity change, negative = inhibition | Potency
45 | Cc1ccc2nc(SCC(=O)NC3CCCC3)[nH]c2c1 | 24.9% [at 46.1 µM] (inactive) | –
46 | CN(CC(=O)NCCc1ccc(S(N)(=O)=O)cc1)CC(=O)Nc1ccc(F)c(F)c1F | -0.907% [at 46.1 µM] (inactive) | –
47 | Cc1nnc(SCC(=O)NCc2ccccc2)s1 | 1.81% (inactive) | –
48 | COc1ccc(/C=C/C(=O)Nc2cccnc2)cc1OC | -4.12% [at 46.1 µM] (inactive) | –
49 | Cc1nn(-c2ccccc2)c2c1[C@@H](c1ccc(F)cc1F)C(C#N)=C(N)O2 | -0.0796% (inactive) | –
50 | CCOc1ccc(-c2nnc(-c3ccco3)o2)cc1 | – | 6.51 µM (active)
51 | CCOC(=O)CC1=C(C(=O)OCC)[C@H](c2cc(OC)c(OC)cc2OC)C(C#N)=C(N)O1 | 0.118% (inactive) | –
52 | Oc1cc2c(cc1O)CN(C(=S)NCCc1ccc(Cl)cc1)CCC2 | – | inactive and 355 nM (active)
53 | Cc1ccc(S(=O)(=O)NC2CCCCCC2)cc1 | 7.12% (inactive) | –
54 | NC(CSC1(c2ccccc2)c2ccccc2-c2ccccc21)C(=O)O (centres undefined) | 12% (inactive) | –
55 | Cc1ccc(S(=O)(=O)NCC(=O)NNC(=O)c2ccc(Br)cc2)cc1C | -1.37% [at 46.1 µM] (inactive) | –
56 | C#CCOc1ccc(/C=C2/C(=O)NN(c3ccccc3)C2=O)cc1OC | -1.37% (inactive) | –
57 | COc1ccccc1NC(=O)N1CCCC1C(=O)NCc1cccs1 (centres undefined) | 2.43% [at 46.1 µM] (inactive) | –
58 | COc1ccc(C2(CNC(=O)C(c3ccccc3)c3ccccc3)CCOCC2)cc1OC | -26.8% (inactive) | –
59 | CCOc1ccc(NC(=O)CN(C)C(=O)c2cccc(S(=O)(=O)N3CCCC3)c2)cc1OCC | -1.71% [at 46.1 µM] (inactive) | –
60 | CC(OC(=O)c1ccc(-n2cnnn2)cc1)C(=O)NCc1ccccc1 (centres undefined) | -25% [at 46.1 µM] (inactive) | –
61 | CCN1CCN(C(=O)c2ccc(CN(c3ccc(C)c(C)c3)S(C)(=O)=O)cc2)CC1 | -17.9% [at 46.1 µM] (inactive) | –
62 | COCCn1c(C)cc(C(=O)CSc2nnc(C3CC3)n2C2CC2)c1C | 10.6% (inactive) | –
63 | Cc1cc(Nc2ccc(Cl)cc2)nc(N2CCOCC2)n1 | – | 7.94 µM (active)
64 | O=C(Nc1ccc(S(=O)(=O)N2CCOCC2)cc1)C1CCN(S(=O)(=O)c2ccc(Cl)cc2)CC1 | 3.31% (inactive) | –
